Results published in the OligoGym collection.

Molecular target: HSF2
Assay: pooled miR-30 sensor sort-seq; sequence = guide strand
Settings: shRNA
Note: reference of the scale not given here.

Row | Sequence | sensor-assay potency score (higher = more potent)
1 | TATGCAGCTGAGTAACACCTGA | -0.731
2 | TTCCTGTTTTATCTGAACCTTC | -0.752
3 | TACATCTGCGTAACTATGCAGC | -0.31
4 | TAAAACTAGTCCAACTAACTGG | -0.42
5 | TTTGAAGATGAAACCTTCCTTT | 0.173
6 | TTCATTGTCATCTTCAACGATG | -0.744
7 | TTTCTTGCTTTACAATTCCAGA | -1.24
8 | TAAACCTTCAGTCCTACTGTGT | -0.618
9 | TAACTTGTTGCTGTTGTGCATG | -0.847
10 | TTGAACATGAATAAACGTCTTT | 0.178
11 | TAAACTGGACAATCTTTCGAAT | -0.594
12 | TTAGTTTCTGGAATAACTGGGA | -0.0464

Molecular target: HSP90AA1
Assay: as above
Settings: shRNA

Row | Sequence | sensor-assay potency score (higher = more potent)
13 | TTGCTTTGTTGCAACATCTCAC | 0.536
14 | TTGATCGATGTACTTTTCCTTA | -0.594
15 | TTGATCATCCTGTAGATCCTGT | 0.84
16 | TACAACTTTAAGCAGAATGTGA | -0.45
17 | TCGGTTTGACACAACCACCTTT | -0.307
18 | TTTCTCTTCTTCATCCTCTGGA | 0.444
19 | TTTTTGACCAAATTCTTCCTGA | 0.315
20 | TTCTCCTTCATTCTGGTGCAGT | -0.91
21 | TACAATTTGATGTTGTTCTTTT | -0.348
22 | TTTGTTGCAACATCTCACGGGA | 0.467
23 | TTGAGTTGTCTCTTAGGGCTTG | 0.45
24 | TTATCCATGATGAAAACTCTGC | -0.426

Molecular target: HSP90B1
Assay: as above
Settings: shRNA

Row | Sequence | sensor-assay potency score (higher = more potent)
25 | TTTTACATCAAGAATAGTCAGT | 0.0481
26 | TTCATCGTCAGCTCTGACCGAC | 0.128
27 | TTTGAAGTGACAATAACCTTAT | -0.631
28 | TTTGTGATGCATTTAATCCATC | -1.31
29 | TTAAAAACTCGCTTGTCCCAGA | 0.327
30 | TTGCTGAAGAGTCTCGCGGGAA | -0.855
31 | TTTATCATCAGCAATCTTCTTG | 0.391
32 | TTTTTAACCAACTCTTCTCTGG | -0.121
33 | TATCATTGTATTTATCATCAGC | -0.644
34 | TTTTGAAGTGACAATAACCTTA | 0.45
35 | TTTCATCGAACTTCACTCCTTC | 0.873
36 | TTCTTGATCATGTCCAGCGTTT | -0.303

Molecular target: HSPA1A
Assay: as above
Settings: shRNA

Row | Sequence | sensor-assay potency score (higher = more potent)
37 | ATCTCTGCATGTAGAAACCGGA | -0.989
38 | TGCAAAGTCTTGAAGCTCCAAA | -0.87
39 | TTCTTCTTGTCGGCCTCGCTGA | -0.634
